Measured values from PubChem BioAssay AID1626 (SRMLSC, 2009).
In all, about 220,000 compounds went through this assay and about 2,000 (0.91%) were called active. Roughly 2% stayed inconclusive and do not appear here. A selection follows. Measured potencies and affinities stand elsewhere. Unmarked numbers belong to inactive results. No stated cut-off is given here; in the data, inconclusive means inhibition above about 80% without an active follow-up result; inactive means below that; test concentration not stated here.

Assay: M. tuberculosis H37Rv growth inhibitors, H37Rv strain (AID 1626);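 further: bacteria incubated seven days before Alamar blue readout; 0% = bacteria only wells and 100% = bacteria with antibiotic wells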
Conditions: hits give high values, concentration not given here
For `CCNC(=O)c1cc2c(=O)n3cccc(C)c3nc2n(CCc2ccccc2)c1=N`, the inhibition was -3.98%. Compound `N=c1c(C(=O)NCc2ccco2)cc2c(=O)n3ccccc3nc2n1CCc1ccccc1` has an inhibition of -6.57%. With `CCOCCCn1c(=N)c(C(=O)NCc2ccc3c(c2)OCO3)cc2c(=O)n3cccc(C)c3nc21` the inhibition was 26.6%. `CCCn1c(=N)c(C(=O)NCC2CCCO2)cc2c(=O)n3cccc(C)c3nc21` (stereo not drawn) showed an inhibition of -1.86%. For `COc1ccc(N2CCN(C(=O)CCCCCn3c(=O)[nH]c4ccsc4c3=O)CC2)cc1`, the inhibition was 0.96%. Compound `CS(=O)(=O)N1Cc2ccccc2CC1C(=O)Nc1ccccc1C(N)=O` (stereo not drawn) has an inhibition of 0.87%. For `CCc1ccc(N2Cc3ccccc3C2)cc1`, the inhibition was 14.3%. With `CN(C)CCNC(=O)/C=N/O` the inhibition was -1.95%. In the case of `O=C(NC1CCCCCC1)c1ccccc1-c1ccccc1`, the inhibition is reported as 36%. For `O=C(NC1CCCCC1)c1ccccc1-c1ccccc1`, the inhibition was 0.73%. `COc1cc(/C=N/NC(=O)CCc2n[nH]c(=O)[nH]c2=O)cc(OC)c1OC` gave an inhibition of -3.85%. `CCCCN1C(=O)CC(Sc2ncccc2C(=O)O)C1=O` (stereo not drawn) showed an inhibition of 3.02%. With `Cc1cc(N2C(=O)C3CCCN3C2c2cccc(Cl)c2)no1` (stereo not drawn) the inhibition was -8.92%. For `Cc1ccc(NC(=O)COc2ccccc2[N+](=O)[O-])nc1`, the inhibition was 0.84%. With `CN(C(=O)COc1ccccc1)c1nc(-c2ccc(F)cc2)cs1` the inhibition was -0.64%. `N#CCCN(C(=O)CCl)c1cccc(Cl)c1` gave an inhibition of 32.5%. Work on `Cc1ccc(C(=O)N(CC#N)CC#N)cc1C` yielded an inhibition of 0.74%. For `Cc1cccc(-c2noc(CCCOc3ccc(Cl)cc3Cl)n2)c1`, the inhibition was -7.47%. For `Clc1ccc(C2=Nc3cc(Cl)ccc3OC2)cc1`, the inhibition was -4.24%. For `Cc1ccc2c(c1)N=C(c1ccc(F)cc1)CO2`, the inhibition was -1.59%. `COCC(COCCCNC(=O)Nc1ccc(Br)cc1)OC` (stereo not drawn) gave an inhibition of 2.27%. Compound `CCOC(=O)c1sc(C)c2c1NC1(CCCCC1)NC2=O` has an inhibition of 2.89%. Compound `O=C(NCc1cccnc1)c1ccccc1CCc1ccccc1` has an inhibition of 5.46%. In the case of `C=CCSc1nnc(-c2cccnc2)o1`, the inhibition is reported as -5.82%. `N#CCSc1nnc(-c2sc3ccccc3c2Cl)o1` showed an inhibition of 11.6%. In the case of `NC(=O)CSc1nnc(-c2ccc([N+](=O)[O-])cc2)o1`, the inhibition is reported as -3.14%. `Cc1ccc(CSc2nnc(-c3ccc(NS(=O)(=O)c4ccccc4)cc3)o2)cc1` showed an inhibition of 11.7%. `CCOC(=O)CSc1ncc(-c2ccc([N+](=O)[O-])cc2)[nH]1` showed an inhibition of 47.4%. In the case of `COC(=O)CSc1nnc(-c2ccncc2)o1`, the inhibition is reported as -2.74%. Work on `CSc1nnc(-c2ccc([N+](=O)[O-])cc2)o1` yielded an inhibition of 34%. `Cc1ccc(S(=O)(=O)Nc2ccc(-c3nnc(SCc4ccccc4Cl)o3)cc2)cc1` gave an inhibition of 0.5%. Compound `COC(=O)c1cc(NS(=O)(=O)c2ccc(C)c3ccccc23)ccc1N1CCOCC1` has an inhibition of -0.65%. `O=C1CC(N2CCC(O)CC2)C(=O)N1c1ccc(Br)cc1` (stereo not drawn) gave an inhibition of -5.77%. Compound `O=C(CC1(O)C(=O)N(CCc2ccccc2)c2ccccc21)c1ccccn1` (stereo not drawn) has an inhibition of -2.54%. `CC(=O)c1c(C)[nH]c(C(=O)OCC(=O)N2c3ccccc3NC(=O)C2(C)C)c1C` showed an inhibition of 1.01%. `COC(=O)CSc1nnc(-c2ccc(S(=O)(=O)NCc3cccs3)cc2)o1` showed an inhibition of 62.9%. `CCS(=O)(=O)Nc1ccc(-c2nnc(SCC(=O)OC)o2)cc1` gave an inhibition of 6.98%. Work on `COC(=O)COc1ccccc1/C=C1/NC(=O)NC1=O` yielded an inhibition of -6.93%. Work on `COC(=O)COc1cc(Cl)c(C=O)cc1OC` yielded an inhibition of 4.35%. Compound `Cc1ccc2c(c1)c1c(n2C)C(=O)CCC1` has an inhibition of -12.1%. In the case of `OC1CN=C2CCCc3c2n(c2ccc(Cl)cc32)C1` (stereo not drawn), the inhibition is reported as -8.27%. Compound `COc1ccc2c(c1)c1c3n2CCN(C)C3=NCC1` has an inhibition of -9.72%. Work on `CCN1CCn2c3c(c4cc(C)ccc42)CCCC31` (stereo not drawn) yielded an inhibition of 3.23%. `Cc1ccc(C(=O)Nc2cc(C)c(OCC(=O)N3CCOCC3)c(C)c2)cc1` showed an inhibition of 0.81%. Work on `COc1ccc(C2C(C#N)=C(N)Oc3cc(C)n(Cc4ccco4)c(=O)c32)cc1` (stereo not drawn) yielded an inhibition of 3.54%. `CC1(C)Cc2nc3sc4c(SCC(=O)O)ncnc4c3cc2CO1` showed an inhibition of -5.61%. `CCSc1ncnc2c1sc1nc3c(cc12)COC(C)(C)C3` gave an inhibition of 12.9%. With `O=C(NCCCn1ccnc1)C(=O)NCC1OCCCN1S(=O)(=O)c1ccc(Cl)cc1` (stereo not drawn) the inhibition was 1.46%. `O=C(O)c1ccc(CN2CCCCC2)o1` gave an inhibition of -8.71%. Compound `COc1ccc(C2(CNC(=O)c3cccc([N+](=O)[O-])c3)CCCCC2)cc1OC` has an inhibition of 17.8%. Work on `COc1ccc(C2(CNC(=O)c3ccc(OC)c([N+](=O)[O-])c3)CCCCC2)cc1OC` yielded an inhibition of 8.89%. In the case of `O=C(Nc1nnc(SCC(=O)N2CCCCC2)s1)c1cccs1`, the inhibition is reported as -7.76%. With `Cc1ccc(F)cc1NC(=O)C1CCN(c2cnccn2)CC1` the inhibition was -7.04%. With `Cc1nn(Cc2ccccc2)c(N)c1-c1ccccc1` the inhibition was -0.48%. `O=C(Nc1ccccc1)c1n[nH]c(Cn2cncn2)n1` showed an inhibition of -3.09%. With `COc1ccc2nc(SCC(=O)Nc3ccccc3)[nH]c2c1` the inhibition was 6.28%. Work on `O=C(CSc1nc2ccc(Cl)cc2[nH]1)NC1CCCc2ccccc21` (stereo not drawn) yielded an inhibition of 17.1%. With `NS(=O)(=O)c1cccc(NC(=O)CSc2nc3ccc(Cl)cc3[nH]2)c1` the inhibition was -6.21%. In the case of `COc1ccc(NC(=O)CSc2nc3ccc(OC)cc3[nH]2)cc1`, the inhibition is reported as 45.7%. Work on `O=C(OCC(=O)N1CCCC1=O)C1COc2ccccc2O1` (stereo not drawn) yielded an inhibition of 2.07%. `CCN(CC)CCCNC(=O)c1cn(C)c2ccc(S(=O)(=O)N(C)C)cc2c1=O` showed an inhibition of -9.88%. `O=C(CCc1nc2ccccc2c(=O)[nH]1)N1CCN(c2ccc(F)cc2)CC1` showed an inhibition of -1.16%. `COc1cc(/C=N/n2c(-c3n[nH]c4c3CCC4)n[nH]c2=S)cc(OC)c1O` gave an inhibition of -6.81%.
